Experimental data as given in the supplement of paper PMC3334620.
Whole data set: some 33,000 sequences, median “E-score (-0.5 to 0.5)” near -0.054, cut for the highest 2% near 0.39. Only a selection was taken, and the highest values are over-represented in it overall.

target: Ylr278c (UniProt Q05854); assay: PBM E-score (8-mer binding enrichment) (E-score (-0.5 to 0.5)); higher = stronger / more preferred TF binding; conditions: protein concentration: 200 nM; construct: GST-DNA-binding domain
Outline: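 Using PURExpress in vitro transcription/translation, GST-tagged yeast transcription factors were made in full-length or DNA-binding-domain form. These were applied at about 100-200 nM to double-stranded universal all-10-mer Agilent arrays, and bound protein was detected with fluorescent anti-GST. Scans were normalised with masliner before the Universal PBM Analysis Suite assigned E-scores to ungapped eight-base words pooled with their reverse complements.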

Chain of UniProt Q05854 (Q05854 whole entry, the tested form may be a part): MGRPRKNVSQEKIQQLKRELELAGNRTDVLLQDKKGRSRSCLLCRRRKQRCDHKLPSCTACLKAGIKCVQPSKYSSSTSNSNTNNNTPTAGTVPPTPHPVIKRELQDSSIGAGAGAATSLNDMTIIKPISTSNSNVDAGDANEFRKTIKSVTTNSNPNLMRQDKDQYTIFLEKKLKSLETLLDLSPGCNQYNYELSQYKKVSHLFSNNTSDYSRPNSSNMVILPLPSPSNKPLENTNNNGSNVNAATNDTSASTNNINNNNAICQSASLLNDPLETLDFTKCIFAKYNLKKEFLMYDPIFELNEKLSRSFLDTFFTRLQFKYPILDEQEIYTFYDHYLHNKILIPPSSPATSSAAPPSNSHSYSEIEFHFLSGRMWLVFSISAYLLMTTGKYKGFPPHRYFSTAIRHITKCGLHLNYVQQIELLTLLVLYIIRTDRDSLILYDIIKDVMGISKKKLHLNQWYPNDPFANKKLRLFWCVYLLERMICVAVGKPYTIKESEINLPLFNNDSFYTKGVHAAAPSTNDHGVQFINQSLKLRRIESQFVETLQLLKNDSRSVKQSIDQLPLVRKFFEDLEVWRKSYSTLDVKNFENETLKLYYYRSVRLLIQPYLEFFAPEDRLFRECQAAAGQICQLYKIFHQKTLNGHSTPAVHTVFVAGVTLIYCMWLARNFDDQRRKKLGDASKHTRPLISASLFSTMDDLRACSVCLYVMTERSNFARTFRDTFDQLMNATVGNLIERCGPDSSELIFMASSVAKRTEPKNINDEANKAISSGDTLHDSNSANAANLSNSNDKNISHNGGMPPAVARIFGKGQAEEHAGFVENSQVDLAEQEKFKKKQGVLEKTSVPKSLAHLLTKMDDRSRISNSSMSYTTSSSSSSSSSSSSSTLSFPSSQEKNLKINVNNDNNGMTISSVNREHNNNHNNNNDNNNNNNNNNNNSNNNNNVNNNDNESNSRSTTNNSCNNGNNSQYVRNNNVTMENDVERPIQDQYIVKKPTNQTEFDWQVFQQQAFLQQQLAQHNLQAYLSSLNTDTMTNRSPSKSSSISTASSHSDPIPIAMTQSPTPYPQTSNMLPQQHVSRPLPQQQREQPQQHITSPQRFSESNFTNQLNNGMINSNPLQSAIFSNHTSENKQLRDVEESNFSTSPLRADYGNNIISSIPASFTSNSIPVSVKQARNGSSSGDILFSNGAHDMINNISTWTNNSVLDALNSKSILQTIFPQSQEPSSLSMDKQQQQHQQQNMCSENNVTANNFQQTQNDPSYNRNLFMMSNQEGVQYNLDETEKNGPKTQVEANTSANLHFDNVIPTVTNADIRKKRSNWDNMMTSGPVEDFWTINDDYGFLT

| Sequence | PBM E-score |
| --- | --- |
| CCGGATAG | 0.347 |
| CTCGTTCC | 0.165 |
| ACCGAAGA | 0.183 |
| CCTAGTAA | 0.00285 |
| CGGCGTTA | 0.405 |
| CCTAAGAA | -0.261 |
| ATCCGTGG | 0.299 |
| ATCCGGGA | 0.332 |
| GACAATTA | 0.0117 |
| TAGTAGCA | -0.0836 |
| TATTCCGA | 0.453 |
| CCCGGAAA | 0.429 |
| TCACCGGA | 0.394 |
| GTGACGTA | -0.142 |
| AGCGACTC | -0.142 |
| GGGAGACC | -0.0886 |
| GACGGCAC | 0.0236 |
| CATCGGGC | 0.211 |
| GACGGCGC | 0.169 |
| ATGTTCCA | -0.162 |
| ATATCGGA | 0.391 |
| CTGGGATC | -0.101 |
| GTCCAAGA | -0.185 |
| AGCCAGCC | -0.18 |
| CCCTCCTA | -0.107 |
| ACGGACCG | 0.335 |

| Sequence | PBM E-score |
| --- | --- |
| AAGGAGAA | -0.0157 |
| ATCGCCGC | 0.295 |
| AGCCGGAA | 0.43 |
| ACATATCA | -0.0989 |
| CTCCGAAG | 0.479 |
| ATTCCGGA | 0.46 |
| CGTCCGCC | 0.319 |
| CGTCCGGC | 0.407 |
| GGGAATAC | 0.176 |
| AAACCCGA | 0.384 |
| AAGCCGGT | 0.333 |
| GGCCTTAA | -0.0388 |
| TCGATGAA | -0.11 |
| CGGCGGCC | 0.322 |
| CGCCGATA | 0.37 |
| CGGAGGTC | 0.443 |
| CACTCCAC | -0.139 |
| GGTTCGCA | 0.0401 |
| AGCCTACA | -0.0936 |
| AATCGGTG | 0.126 |
| CCGGCGAA | 0.404 |
| AAGGTGCC | -0.0322 |
| GACCGGGA | 0.359 |
| AGGACTTC | -0.0413 |
| AGTTGCCG | 0.171 |
| CATTTGGG | -0.0571 |

| Sequence | PBM E-score |
| --- | --- |
| CCCTCCGC | 0.259 |
| ATGCCGAG | 0.213 |
| ATTCTAGA | -0.171 |
| ACCGGAAG | 0.388 |
| CTCACGGA | 0.264 |
| ATTAGGGA | -0.0669 |
| AGTCTCCC | 0.102 |
| ACCCGCCG | 0.307 |
| AACGCCGG | 0.424 |
| ACCCGGCC | 0.272 |
| CGGGTAAA | 0.156 |
| GAGGAGGA | -0.246 |
| ACTTCCGA | 0.378 |
| CAAAGGTC | -0.224 |
| CCTCCTGA | -0.172 |
| ATCGCCAT | -0.0309 |
| AATCGGGC | 0.0936 |
| CTGTCGAA | -0.289 |
| ACGATGGC | -0.144 |
| AATTTCGT | -0.0607 |
| CTCCGTGC | 0.416 |
| ACGCCGTC | 0.276 |
| AATGCGGT | 0.116 |
| CATTCGGA | 0.339 |
| AAGGAGAT | 0.0883 |
| AAAGAGTG | -0.158 |

| Sequence | PBM E-score |
| --- | --- |
| CGTATCTC | 0.148 |
| AAACACCG | 0.39 |
| CCGCGGGA | 0.393 |
| AACCTCCG | 0.466 |
| ACGCTACT | 0.0556 |
| ACCGGCCT | 0.179 |
| TGGGCCCA | 0.026 |
| ACTGGACA | -0.189 |
| AACGGAGA | 0.393 |
| TAACCGTA | -0.0936 |
| TCCGGAGA | 0.483 |
| CCGGAGCC | 0.422 |
| CCCCTTAC | -0.195 |
| TATGTTCA | -0.0845 |
| CTAGGCTA | -0.193 |
| CTTATCTA | -0.0407 |
| ACGCAGGA | -0.166 |
| ATTTCGGG | 0.235 |
| AAATGCCG | 0.423 |
| GTCTCCTA | -0.166 |
| ACACCTGG | -0.243 |
| ACCGGGCA | 0.279 |
| CAGGGGAC | -0.151 |
| AAATCGGG | 0.276 |
| AAGGAGTG | -0.179 |
| CATCCACG | -0.153 |

| Sequence | PBM E-score |
| --- | --- |
| AACCCGGA | 0.435 |
| GCACTAGA | -0.16 |
| TACTGCTA | -0.151 |
| AGCTCCGG | 0.458 |
| ACAGTCAT | -0.24 |
| GTTGCTTA | -0.107 |
| ACGGCCGA | 0.246 |
| GCCGCGCA | 0.21 |
| CTATGCAG | -0.166 |
| AACCGAAT | 0.133 |
| AATTAGCT | 0.0507 |
| GGAACGGA | 0.398 |
| CGGACGGC | 0.313 |
| AAAGCCGG | 0.391 |
| AGGAGAGC | -0.275 |
| GTGGAGTA | -0.135 |
| CCCTCCGG | 0.388 |
| CTGGATTC | -0.00018 |
| GAGCCTCA | -0.171 |
| GCGCGCTA | 0.0544 |
| CGGAGACC | 0.406 |
| CAGTGGCA | -0.225 |
| CAGTCGGA | 0.357 |
| CAGGAGTC | 0.055 |
| GCCGAGGA | 0.197 |
| TAGTTTCA | -0.0254 |

| Sequence | PBM E-score |
| --- | --- |
| AAATTCAA | 0.0115 |
| ACTCCACA | -0.0234 |
| AGATCGGC | 0.224 |
| CGGGACTC | 0.341 |
| AGATCGGA | 0.43 |
| AAGTAGGA | -0.313 |
| CGGAGGAA | 0.436 |
| CACGGAGC | 0.403 |
| CCGGATCG | 0.396 |
| ACCTCGCT | -0.0554 |
| TAGTACGA | -0.0816 |
| TGCCGTAA | -0.0603 |
| CATCCGGC | 0.354 |
| ACTCCAGG | 0.00347 |
| CCTATCCG | 0.114 |
| AGACCGAT | 0.163 |
| CTGCGAAA | -0.0633 |
| AGTTAGAC | -0.0203 |
| ACCTCCAC | 0.0767 |
| GACCCCGA | 0.336 |
| GCCGGCGA | 0.385 |
| AGCCGGCC | 0.324 |
| TATGTAAA | 0.0517 |
| GAGTCCGA | 0.392 |
| CGCCGAAG | 0.365 |
| AGTCCTGC | -0.116 |

| Sequence | PBM E-score |
| --- | --- |
| GTCCCAGA | -0.235 |
| AATCCCGA | 0.42 |
| ATTCTCTA | -0.0579 |
| ACTAATGC | 0.126 |
| CGGATCCA | 0.221 |
| CACGTCAA | -0.202 |
| CTCCGAGA | 0.452 |
| CTGAACTC | -0.141 |
| AGACCGGA | 0.335 |
| CCACCGGC | 0.295 |
| GAGGGAGA | -0.145 |
| TGTTGAAA | -0.0138 |
| ACAAAAGG | 0.0804 |
| AACCGGAG | 0.48 |
| CCTCGGAC | 0.374 |
| AACCAGGG | -0.155 |
| CGGAATTA | 0.466 |
| CCAGCTCG | -0.106 |
| ACTACGCT | -0.0389 |
| ACGGAGTA | 0.452 |
| ACCTCAGA | -0.0802 |
| AGGATCCC | 0.113 |
| ACCAGTAA | 0.00819 |
| GAGGGAAA | -0.26 |
| CCTGATAC | -0.0837 |
| ACTCCGGC | 0.476 |

| Sequence | PBM E-score |
| --- | --- |
| TAGGAGAA | -0.134 |
| CGTCAGAA | -0.25 |
| CCTGATCG | -0.0211 |
| CGCCGTAG | 0.193 |
| AGCAAGAC | -0.0712 |
| AAGCTCCG | 0.477 |
| CACAGATC | -0.0312 |
| ACCGGATA | 0.265 |
| ATAACTGG | -0.0346 |
| AAGGCATT | -0.246 |
| CATCCGCC | 0.309 |
| ATCGTGAA | 0.00733 |
| CGGAGGCA | 0.34 |
| AGTCCGAG | 0.43 |
| CTCCGTGA | 0.425 |
| AACTCCGG | 0.497 |
| ATATGCAA | -0.0841 |
| CGTCCAAA | 0.14 |
| CGGTCCGA | 0.455 |
| AATCCCCG | 0.398 |
| AAGGCCCG | 0.128 |
| ACCCTTAT | -0.098 |
| GTCTGTTA | -0.13 |
| GAGTGAGC | -0.125 |
| ATTTTCCG | 0.421 |
| GTTCGGCA | 0.134 |

| Sequence | PBM E-score |
| --- | --- |
| CCCGGAGA | 0.476 |
| ACACGGAG | 0.419 |
| ACCCGGAG | 0.46 |
| ACTGCTCT | -0.15 |
| CGCAACAC | 0.111 |
| TCCAAACA | -0.094 |
| ACAAGACA | -0.0802 |
| TAGAGGAA | -0.211 |
| CGCTCGGA | 0.408 |
| AGGACATC | 0.0899 |
| CAGGAGAA | 0.0274 |
| GTTCTTCA | -0.192 |
| TCCCTTAA | -0.263 |
| ATTGTCCG | 0.452 |
| ATTCCGAC | 0.451 |
| GTTCGGGA | 0.277 |
| AACCGCAC | -0.0338 |
| CCGCCCGC | 0.349 |
| ATACTCCC | 0.243 |
| AGACGCAG | -0.164 |
| CGATTCCC | 0.226 |
| ACTCGCAT | -0.0232 |
